Data on 100 molecules can be found in PubChem BioAssay AID686978 (National Center for Advancing Translational Sciences (NCATS), 2013).

In all, about 420,000 compounds went through this assay and about 64,000 (15%) were called active. Roughly 27% stayed inconclusive and do not appear here. Calls follow the shape of the dose curve; as a rule, active = well fitted inhibition curve with a large enough effect; inconclusive = small, poorly fitted or top-dose-only effect; inactive = flat fitted curve, though single readings scatter. Not all results are given here. Entries that show only a call come without a potency. Square brackets hold non-standard residues; d marks the D form. Peptide text beside a SMILES is read from it. * marks the point of attachment. ξ: configuration not given here. Cbz = O=C(OCc1ccccc1)*; ξL = CC(C)CC(N)C(=O)O; ξP = O=C(O)C1CCCN1
Potency is read from the fitted curve at half-maximal effect.

The nature of the experiment: qHTS for Inhibitors of human tyrosyl-DNA phosphodiesterase 1 (TDP1): qHTS in cells in absence of CPT. Also: nearly all actives have a fitted effect of over 55% in size. The conditions noted are these: DT40 Tdp1-/- hTDP1 cells, no CPT, ATP luminescence, 48 h; activity change, negative = growth inhibition: at 46.2 µM (top of the series). Summed up: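 Compound effects on proliferation are scored in DT40 Tdp1-/-;hTDP1 cells in the absence of CPT. ATP levels (CellTiter-Glo luminescence) are recorded after a ≥48 hr, 37 °C incubation.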
On the technique in general: Quantitative high-throughput screening tests each substance at several concentrations.
As to `CCSc1nnc2c(n1)OC(c1ccc(OCC(=O)O)cc1)Nc1ccccc1-2` (stereo not given), the Potency result was “inactive”. On to `CCOC(=O)C1=C(NC(=S)NC(=O)c2ccccc2)c2ccccc2CC1(C)C`, for which the Potency entry was “inactive”.

Consider `Cn1ncc2c(Nc3cccc4ccccc34)ncnc21`, for which the Potency entry was “inactive”. To `CN(CC1CCCO1)S(=O)(=O)c1ccc(C(=O)Nc2ccc([N+](=O)[O-])cc2)cc1` (stereo not given) belongs 5.8 µM (active); to `CCCNC(=O)c1cc(C2CCCCN2S(=O)(=O)c2cn(C)cn2)on1` (stereo not given), “inactive”; to `O=C(CSc1nc2ccccc2o1)N1CCN(c2ccccc2)CC1`, “inactive”. Consider `Cc1cccc(OCC(=O)Nc2ccc(C(=O)O)cc2NC(=O)COc2cccc(C)c2)c1`, for which the Potency entry was “inactive”. In the case of `COc1cc2c(cc1OC)C(=O)NCC(C)(C)O2` it was “inactive”. Take `C=Cn1cc[n+](CC(=O)c2ccc(OC)c(OC)c2)c1`: the Potency result is “inactive”.

Consider `O=C(CNC(=O)c1cc(=O)[nH]c2ccccc12)Nc1ccc(F)c(F)c1`, for which the Potency result is “inactive”. In the case of `Cc1ccc(CNC(=O)C2CCN(S(=O)(=O)c3ccc4nc5c(c(C(=O)O)c4c3)CC(C)CC5)CC2)cc1` (stereo not given) it was “inactive”. In the case of `COc1ccc(NC(=O)C(=O)NCc2ccco2)cc1` it was “inactive”; in that of `C/C(=N\NC(=O)CC(C)C)c1c(C(F)(F)F)[nH]n(-c2nc3ccccc3s2)c1=O`, “inactive”. To `O=C(CSc1nnc(-c2ccncc2)n1-c1ccc(Cl)cc1)Nc1ccc(C(=O)O)cc1` belongs “inactive”; to `COCCN1Cc2cccc(C(=O)Nc3ccccc3OC)c2C1=O`, “inactive”; to `CCOCCN(C=O)c1cccc(OC)c1`, “inactive”. Turning to `CN(C)C(=O)c1cccc(-c2cnc3sc(NCc4ccc5c(c4)OCO5)nn23)c1`, the Potency was 13 µM (active). As to `O=C(COC(=O)c1ccc(NS(=O)(=O)c2cccs2)cc1O)Nc1ccc(F)cc1`, the Potency result was “inactive”.

Turning to `CCCn1c(SCC(=O)c2ccc3c(c2)OCCO3)nnc1C(C)C`, the Potency was 20.6 µM (active).

Consider `CC(C)C(C)NC(=O)COc1ncnc2ccccc12` (stereo not given), for which the Potency entry was “inactive”. To `O=C(Cn1ccc([N+](=O)[O-])n1)NCc1cccs1` belongs “inactive”; to `CCOC(=O)C1CCN(C(c2ccc(F)cc2)c2sc3nc(-c4ccco4)nn3c2O)CC1` (stereo not given), “inactive”. To `CCN=C1SC(CC(=O)Nc2ccc(C)cc2)C(=O)N1CC` (stereo not given) belongs “inactive”; to `Cc1ccc(Nc2cc(=O)n(C3CCCCC3)c(=O)[nH]2)cc1C`, “inactive”; to `O=S(=O)(NC1CCCCC1N1CCC(O)CC1)c1ccc(Cl)cc1` (stereo not given), “inactive”. To `O=C(CSc1cccc2cccnc12)N/N=C/c1cccnc1` belongs 4.11 µM (active); to `Cc1nc2cc(NC(=O)NCc3ccccc3)ccc2o1`, “inactive”.

On to `CC(C)CC(NC(=O)C1CCCN1C(=O)[C@@H](C)NC(=O)OCc1ccccc1)C(=O)NCC(N)=O` (stereo not given in full) (Cbz-[dA][ξP][ξL]G-NH2), for which the Potency result was “inactive”. To `O=c1c(-c2ccccc2)coc2c(CN3CCOCC3)c(O)ccc12` belongs “inactive”. In the case of `COc1ccccc1CNC(=O)CN1CCC(n2cnc3cc(F)ccc32)CC1` it was “inactive”. To `CN1OC[C@@H]2CN(C(=O)c3cccc4ccccc34)[C@H](c3ccc(N4CCCCC4)cc3)C[C@@H]21` belongs “inactive”; to `COc1cc(C(=S)N2CCOCC2)ccc1O`, “inactive”.

On to `CN1CCN(c2ccc(NC(=O)c3ccccc3)cc2)CC1`, for which the Potency entry was “inactive”. To `O=C(CN1C(=O)CCn2nc(-c3ccccc3)cc21)NCc1ccccc1` belongs “inactive”; to `COc1ccc2c(c1)SC(C)CC2=O` (stereo not given), “inactive”.

In the case of `Cc1cc(NC(=O)Nc2c[nH]c(=O)[nH]c2=O)ccc1Br`, the Potency result was “inactive”. For `N#C/C(=C\c1ccccc1)c1n[nH]c(Cn2cncn2)n1`, the Potency result was “inactive”. To `Cc1ccc(OCCNC(=O)CNC(=O)c2ccc(C)c(C)c2)cc1` belongs “inactive”. To `CCc1ccc(Nc2n[n+](-c3ccccc3)c(-c3cccc(Cl)c3Cl)s2)cc1` belongs 16.4 µM (active). As for `CCc1ccc(C2C(C(=O)Nc3ccccc3)=C(C)Nc3c(C(=O)Nc4ccc(C)cc4)cnn32)cc1` (stereo not given), the Potency is 23.1 µM (active). To `COc1ccc(C2OC(=O)CC2C(=O)NC(C)C)cc1` (stereo not given) belongs “inactive”.

On to `Cn1c(=O)c(=O)n(C)c2cc(S(=O)(=O)NCCN3CCN(c4ccccc4F)CC3)ccc21`, for which the Potency result was “inactive”. With `CC(C)NC(=O)COCc1cc(-c2ccc3c(c2)OCO3)on1`, the Potency result was “inactive”.

On to `CCCS(=O)(=O)C(=C1Nc2ccccc2N1)S(=O)(=O)CCC`, for which the Potency result was “inactive”. To `CC(NC(=O)CCc1cn(Cc2ccccc2Cl)c2ccccc12)c1ccccc1` (stereo not given) belongs 23.1 µM (active). In the case of `O=C1/C(=C\c2ccc(O)cc2)CCC1CNc1ccc(Cl)cc1` (stereo not given) it was 3.26 µM (active); in that of `CC(C)(C)S(=O)(=O)N1Cc2cc(CO)cc(CCO)c2[C@H]1CCO`, “inactive”. In the case of `CCCCc1nc(SCC(=O)Nc2nnc(C(C)C)s2)n[nH]1` it was “inactive”; in that of `CC(=O)NCCn1c(SCC(=O)Nc2ccc(C)cc2)nc2ccccc2c1=O`, “inactive”; in that of `CCc1nnc(NC(=O)CSCc2cc(=O)n3cc(C)sc3n2)s1`, “inactive”.

In the case of `COc1ccc(/C=C2\SC(=S)N(CCC(=O)Nc3cccc(C(=O)O)c3)C2=O)cc1OC`, the Potency entry was “inactive”.

As for `CCC(C)n1[nH]c(=O)c2c(C)cc(C)nc21` (stereo not given), the Potency result was “inactive”. On to `CC(=O)c1cccc(NC(=O)c2nc(-c3ccccc3)n(-c3cccc(C)c3)n2)c1`, for which the Potency is 10.3 µM (active). In the case of `O=C(OCc1cn([C@H]2C[C@H](c3ccccc3)N(C(=O)c3cccs3)C[C@@H]2O)nn1)c1ccccc1` it was 18.4 µM (active). For the molecule `COC(=O)c1nc(NC(=O)c2ccc(Cl)cc2)n[nH]1`, the Potency entry was “inactive”. In the case of `O=C(Nc1ccccc1)O/N=C1/CCCc2occc21`, the Potency entry is “inactive”. In the case of `Cc1nc([N+](=O)[O-])cn1CC(=O)Nc1ccc2c(c1)OCO2` it was “inactive”. To `CSc1nnc(NC(=O)c2nc(S(=O)(=O)Cc3ccc(C)cc3)ncc2Cl)s1` belongs 4.11 µM (active); to `Cc1cccc(-c2nnc(SCC(=O)O)n2Cc2ccccc2)c1`, “inactive”. To `CN(CC(=O)NCc1ccc(Cl)cc1)S(=O)(=O)c1cccs1` belongs “inactive”; to `CCCCCCCCN1C(=O)[C@H](CC(=O)NCc2cccc3ccccc23)C[C@@]2(C(=O)OC)CCCCC=C12`, 20.6 µM (active). Consider `Cc1ccccc1CNC(=O)CCC(=O)N1Cc2ccccc2Oc2ncccc21`, for which the Potency entry is “inactive”.

As for `CCNC(=O)NC(=O)C(C)OC(=O)C1CCN(S(=O)(=O)c2ccccc2F)CC1` (stereo not given), the Potency result is “inactive”. In the case of `COc1cc(/C=N/n2c(C)n[nH]c2=S)ccc1OCc1ccccc1` it was “inactive”. With `C=CCn1c2ccccc2c2nnc(SC(CC)C(=O)Nc3nc(C)c(C(=O)OCC)s3)nc21` (stereo not given), the Potency is 8.2 µM (active).

Consider `Cc1ccc(-n2c(SCC(=O)NCCC3=CCCCC3)nc3n[nH]c(C)c3c2=N)cc1Cl`, for which the Potency was 3.26 µM (active).

For `CCOc1ccc(NC(=O)CN(C)C(=O)c2c(C)noc2C)cc1OCC`, the Potency entry is “inactive”. To `COc1cc(OC)c(/C=N/NC(=O)c2ccc([N+](=O)[O-])cc2)cc1Br` belongs “inactive”; to `Nc1ccc(-c2nnc(-c3ccccc3)o2)cc1`, “inactive”; to `C=C(Br)Cn1c(CCCC)nc2ccccc21`, 11.6 µM (active). To `NS(=O)(=O)c1cccc(NC(=O)CN2CCCc3ccccc32)c1` belongs “inactive”; to `CCN(CC)C(=O)CSc1nc2ccsc2c(=O)n1Cc1ccccc1Cl`, 23.1 µM (active). To `CC(C)Cn1c(CCC(=O)O)ccc1-c1cccs1` belongs “inactive”. Regarding `CN1CCCc2cc(C#N)c(=O)[nH]c21`, the Potency entry is “inactive”. In the case of `Cc1cccc(CNS(=O)(=O)c2ccc(-c3cnc(C4CC4)o3)cc2)c1` it was 16.4 µM (active); in that of `CCCCn1c(N)c(N(CC(C)C)C(=O)C2CSC3(C)CCC(=O)N23)c(=O)[nH]c1=O` (stereo not given), “inactive”. To `CCC(=O)Nc1c(C(=O)N2CCN(c3ccc(F)cc3)CC2)oc2ccccc12` belongs 25.9 µM (active); to `CCN1CCN(C(=O)N(Cc2ccc(Cl)cc2)S(=O)(=O)c2ccc(C)cc2)CC1`, “inactive”; to `Cc1ccc(C(=O)NC2CCN(C(=O)Nc3ccccc3Cl)CC2)cc1`, “inactive”. For the molecule `O=C(Nc1cc(Cl)ccc1N1CCOCC1)c1ccc(N2CCCC2=O)cc1`, the Potency result was “inactive”. Consider `Cn1c2ccccc2n2c(=O)c(=O)n(CC(=O)c3ccc(F)cc3)nc12`, for which the Potency entry is “inactive”. In the case of `CCOC(=O)C(C(=O)OCC)C(C#N)c1ccccc1` (stereo not given) it was “inactive”. In the case of `OCC(O)C1OCOC(C(O)CO)C1O` (stereo not given) it was “inactive”; in that of `CN(CC(=O)Nc1cccc2c1CCCC2)S(=O)(=O)c1ccc(Cl)cc1`, “inactive”. In the case of `CCn1c(SCC(=O)N2CCCC2=O)nc2ccccc21` it was “inactive”; in that of `CCOC(=O)c1ccc(NC(=O)CSc2nnc(COc3ccccc3OC)n2C)cc1`, “inactive”; in that of `Cc1nc2sc(C(c3ccco3)N3CCC4(CC3)OCCO4)c(O)n2n1` (stereo not given), “inactive”.

With `C/C(=N\NC(=O)c1cccnc1)c1ccc(-n2ccnc2)cc1`, the Potency result is “inactive”.

For `C/C(CC(=O)Nc1ccc(Cl)cc1)=N\NC(=O)C(=O)NCCO`, the Potency result was “inactive”.

As for `Cc1nc2c(C(=O)NCc3ccc4c(c3)OCO4)c[nH]n2c(=O)c1Cc1ccccc1F`, the Potency entry was “inactive”. To `CCn1c(CSc2ncccn2)nnc1SCC(=O)N1c2ccccc2CC1C` (stereo not given) belongs “inactive”; to `Cc1ccc(/C=C2\CCn3c2nc2cc(C(=O)O)ccc2c3=O)c(C)c1`, “inactive”. In the case of `CCc1c(C)sc(NC(=O)C2c3ccccc3Oc3ccccc32)c1C(=O)OC(C)C` it was “inactive”. To `CCOc1ccc(S(=O)(=O)N2CCC(c3ccccc3)CC2)cc1C(=O)O` belongs “inactive”; to `O=c1oc2cc(O)ccc2cc1-c1ccc(F)cc1`, 14.6 µM (active). Take `C=C(C)CNc1cc(S(=O)(=O)N2CCOCC2)ccc1Oc1ccccc1`: the Potency is 20.6 µM (active). With `COc1ccc(C2(c3ccc(OC)cc3)NC(=O)N(CC(=O)Nc3cc(C)on3)C2=O)cc1`, the Potency was 16.4 µM (active).

As for `O=C(CN1C(=O)NC2(CCCCCC2)C1=O)NC1CC1`, the Potency result is “inactive”.

Turning to `COc1cccc(-c2coc3cc4oc(=O)c(CC(=O)O)c(C)c4cc23)c1`, the Potency entry is “inactive”.

Regarding `COc1cccc(/C=C/C(=O)Nc2ccc3c(c2)OCCO3)c1`, the Potency entry was “inactive”.
